Measurements reported in PubChem BioAssay (NCATS).
Measured potencies and affinities stand elsewhere. Unmarked numbers belong to inactive results. Activity calls are given as the source filed them. How the calls were made is not given here.

Experiments:
[1] = Ebola virus entry assay, green fluorescence channel
[2] = Ebola virus entry assay, green channel fluorescence
Wherever efficacy is given: 0% is about no effect.

Row | Compound | efficacy [1] | outcome [2]
1 | Cc1ccccc1N1CCN(CCc2nnc3n2CCCC3)CC1 | -13.1% | inactive
2 | NC(=O)c1cc[n+](CC2=C(C(=O)[O-])N3C(=O)[C@@H](NC(=O)Cc4cccs4)[C@H]3SC2)cc1 | -13.3% | inactive
3 | C/C(=N\O)[C@@H](C)NCC(C)(C)CN[C@H](C)/C(C)=N/O | -29.3% | inactive
4 | O=C(OCc1ccccc1)c1ccccc1 | -23.2% | inactive
5 | O=C(O)c1ccccc1S | 16.8% | inactive
6 | COc1ccc(C2CNC(=O)C2)cc1OC1CCCC1 (centres undefined) | -23.7% | inactive
7 | Cc1cc(C)nc(NS(=O)(=O)c2ccc(N)cc2)n1 | -8.79% | inactive
8 | CCCCCCCCCCCCCCCC(=O)NCCO | 20.8% | inactive
9 | CCCOC(=O)c1ccccc1 | 17.4% | inactive
10 | Cc1coc2ccccc2c1=O | -25.1% | inactive
11 | CCOC(=O)Oc1ccc(CCNC(=O)[C@H](CCSC)NC(C)=O)cc1OC(=O)OCC | -12.4% | inactive
12 | CCCc1nn(C)c2c(=O)[nH]c(-c3cc(S(=O)(=O)N4CCN(C)CC4)ccc3OCC)nc12 | 14.7% | inactive
13 | NS(=O)(=O)c1ccc(C(=O)O)cc1 | 11% | inactive
14 | CC(=O)N[C@@H](CC(C)C)C(=O)O | -14.4% | inactive
15 | N#CSCC(=O)O | -33.9% | inactive
16 | O=c1[nH]c(=O)n([C@H]2C[C@H](O)[C@@H](CO)O2)cc1I | -7.83% | inactive
17 | O=C1c2ccccc2C(=O)c2ccccc21 | 11.2% | inactive
18 | Cn1c(=O)c2[nH]c(Br)nc2n(C)c1=O | -24.3% | inactive
19 | C[C@]12CC[C@H]3[C@@H](CCC4=CC(=O)CC[C@@H]43)[C@@H]1CC[C@@H]2OC(=O)CCC1CCCCC1 | -18.4% | inactive
20 | CN1CCN(N)CC1 | 16.4% | inactive
21 | CC(=O)NS(=O)(=O)c1ccc(N)cc1 | 10.9% | inactive
22 | Nc1ccc(S(=O)(=O)Nc2ccc(Cl)nn2)cc1 | -19.3% | inactive

Row | Compound | efficacy [1] | outcome [2]
23 | COc1c2occc2c(OC)c2c(=O)cc(C)oc12 | 13.6% | inactive
24 | O=C(O)/C=C\C(=O)O | 12.7% | inactive
25 | CN1N=C(C(N)=O)CCC1=O | -14% | inactive
26 | CO[C@@]1(NC(=O)CSCC#N)C(=O)N2C(C(=O)O)=C(CSc3nnnn3C)CS[C@@H]21 | -13.7% | inactive
27 | C[C@]12CCC(=O)C=C1CC[C@@H]1[C@@H]2[C@@H](O)C[C@@]2(C)[C@H]1CC[C@]2(O)C(=O)COC(=O)CCC(=O)O | -14% | inactive
28 | CNC[C@H](O)c1cccc(O)c1 | -23.9% | inactive
29 | CC(=O)[C@@]1(O)CC[C@H]2[C@@H]3C[C@H](C)C4=CC(=O)C=C[C@]4(C)[C@@]3(F)[C@@H](O)C[C@@]21C | -18.9% | inactive
30 | Cc1cc(O)cc2c1O[C@](C)(CCC[C@H](C)CCC[C@H](C)CCCC(C)C)CC2 | -22.5% | inactive
31 | COc1ccc(/C(C)=C/C(=O)O)c(OC)c1 | -13.7% | inactive
32 | O=C(N/N=C/c1ccc([N+](=O)[O-])o1)c1ccc(O)cc1 | 14.6% | inactive
33 | O=C(NCN1CCOCC1)c1cnccn1 | 22.2% | inactive
34 | C[C@H](N)C(=O)c1ccccc1 | 31.4% | inactive
35 | CC(C)=CCC[C@@](C)(O)[C@H]1CC=C(C)CC1 | -15.6% | inactive
36 | CC(=O)C1CCOC1=O (centres undefined) | 6.81% | inactive
37 | COc1cc2c(Nc3ccc(Br)cc3F)ncnc2cc1OCC1CCN(C)CC1 | 16.7% | inactive
38 | Cc1cc(C)c(NC(=O)CN(CC(=O)O)CC(=O)O)c(C)c1Br | 7.04% | inactive
39 | CCCNC(C)C(=O)Nc1c(C)csc1C(=O)OC (centres undefined) | 13% | inactive
40 | NC(=O)NC1NC(=O)NC1=O (centres undefined) | -19.2% | inactive
41 | CC(C)(C)NCC(O)COc1cccc2c1C[C@H](O)[C@H](O)C2 (some centres undefined) | 21.3% | inactive
42 | Cc1cc2cc3c(C)cc(=O)oc3c(C)c2o1 | -24.3% | inactive
43 | CC(=O)OCC(=O)[C@H]1CC[C@H]2[C@@H]3CCC4=CC(=O)CC[C@]4(C)[C@H]3CC[C@]12C | -27% | inactive
44 | O=C(O)COc1nn(Cc2ccccc2)c2ccccc12 | -8.45% | inactive

Row | Compound | efficacy [1] | outcome [2]
45 | CC(=O)OC(C)OC(=O)C(C)c1ccc(-c2ccccc2)c(F)c1 (centres undefined) | -16.8% | inactive
46 | N#C[C@H]1C[C@H]2C[C@@H]2N1C(=O)[C@@H](N)C12CC3CC(CC(O)(C3)C1)C2 | -19.1% | inactive
47 | O=C(O)CNC(=O)c1ccccc1 | -32.2% | inactive
48 | Nc1nc(N)nc(-c2cc(Cl)ccc2Cl)n1 | -23.5% | inactive
49 | Cc1c(C(C)C)c(=O)n(-c2ccccc2)n1C | 14.2% | inactive
50 | CC(=O)SCC(CC(=O)c1ccc(C)cc1)C(=O)O (centres undefined) | 17.3% | inactive
51 | CC(=O)O[C@@H]1C(=O)O[C@@H]2[C@H]1OC(=O)[C@@H]2OC(C)=O | -16.6% | inactive
52 | CC1c2ccccc2CN1NC(=O)c1ccc(Cl)c(S(N)(=O)=O)c1 (centres undefined) | 14.8% | inactive
53 | C[C@@H]1O[C@@H](OC[C@H]2O[C@@H](Oc3c(-c4ccc(O)c(O)c4)oc4cc(O)cc(O)c4c3=O)[C@H](O)[C@@H](O)[C@@H]2O)[C@H](O)[C@H](O)[C@H]1O | 21.1% | inactive
54 | CCCCCN(CCCOC)C(=O)C(CCC(=O)O)NC(=O)c1ccc(Cl)c(Cl)c1 (centres undefined) | -27.8% | inactive
55 | CCn1cc(C(=O)O)c(=O)c2cnc(N3CCNCC3)nc21 | -36.7% | inactive
56 | O=C(N/N=C/c1ccc([N+](=O)[O-])o1)c1cc([N+](=O)[O-])cc([N+](=O)[O-])c1O | -16.9% | inactive
57 | Cc1cc(=O)[nH]c(=S)[nH]1 | -11.2% | inactive
58 | CC1(C)O[C@@H]2C[C@H]3[C@@H]4CCC5=CC(=O)C=C[C@]5(C)[C@@]4(F)[C@@H](O)C[C@]3(C)[C@]2(C(=O)CO)O1 | 24.4% | inactive
59 | O=C(O)CSCC(=O)NC1CCSC1=O (centres undefined) | -14.4% | inactive
60 | Cc1ccc(C(=O)C(=O)O)cc1C | -11.1% | inactive
61 | CSCC[C@H](NC(=O)[C@H](Cc1c[nH]c2ccccc12)NC(=O)CCNC(=O)OC(C)(C)C)C(=O)N[C@@H](CC(=O)O)C(=O)N[C@@H](Cc1ccccc1)C(N)=O | 9.45% | inactive
62 | COc1cc(C=O)ccc1O | -12.7% | inactive
63 | CC(C(=O)O)c1cccc(Oc2ccccc2)c1 (centres undefined) | 18.1% | inactive
64 | Cc1onc(-c2ccccc2)c1-c1ccc(S(N)(=O)=O)cc1 | 21% | inactive
65 | Nc1cc(C(Cl)=C(Cl)Cl)c(S(N)(=O)=O)cc1S(N)(=O)=O | -15.2% | inactive
66 | CC(C)c1c(CN(C)C(C)Cc2ccccc2)n(C)n(-c2ccccc2)c1=O (centres undefined) | -15% | inactive

Row | Compound | efficacy [1] | outcome [2]
67 | Nc1ccc(C(=O)OCC(O)CO)cc1 (centres undefined) | 18.5% | inactive
68 | CC(C)(Oc1ccc(Cl)cc1)C(=O)OCCCOC(=O)C(C)(C)Oc1ccc(Cl)cc1 | -14% | inactive
69 | COc1cc(O)cc(O)c1 | 16.6% | inactive
70 | OCCc1ccccc1 | 36.8% | inactive
71 | CCNC(=O)/C=C/c1cccc(Br)c1 | -12% | inactive
72 | Cc1c(C(=O)O)c(O)cc2c1C(=O)c1c(O)c([C@@H]3O[C@H](CO)[C@@H](O)[C@H](O)[C@H]3O)c(O)c(O)c1C2=O | -19.5% | inactive
73 | CCC(C)(CN(C)C)OC(=O)c1ccccc1 (centres undefined) | 37.4% | inactive
74 | CCCCCCCCCCCCCCCCCCO | -11.3% | inactive
75 | COc1cc(C(=O)N2CCOCC2)cc(OC)c1OC | -19.5% | inactive
76 | Oc1ccccc1-c1nnco1 | 7.99% | inactive
77 | COc1ccccc1OCC(O)CO (centres undefined) | 12% | inactive
78 | CCOC(=O)c1ccc(OCCN2C[C@H](O)[C@@H](O)[C@H](O)[C@H]2CO)cc1 | -12.9% | inactive
79 | Nc1ccc(/C=C/c2ccc(N)cc2S(=O)(=O)O)c(S(=O)(=O)O)c1 | 21.3% | inactive
80 | Cc1cc(=O)c2c(O)c3c(O)cc(=O)c4c3c3c(cc(O)c1c23)C(C)(C)C=4O | -11.2% | inactive
81 | CC(=O)OCC1=C(C(=O)O)N2C(=O)[C@@H](N)[C@H]2SC1 | 11.9% | inactive
82 | O=C(O)c1ccc(=O)[nH]c1 | -14.8% | inactive
83 | CCN(CC)CCNC(=O)COc1ccc(OC)cc1 | 11.4% | inactive
84 | CC(=O)OCC(COC(C)=O)OC(C)=O | 12.7% | inactive
85 | CCCCCCC(=O)CCCCCC/C=C/C[C@@H](O)[C@H](O)[C@@](N)(CO)C(=O)O | -11.6% | inactive
86 | CCC(C)C(C)(COC(N)=O)COC(N)=O (centres undefined) | 12.3% | inactive
87 | NC(=O)NS(=O)(=O)c1ccc(Cl)cc1 | -22.2% | inactive
